This passage reports activity results from PubChem BioAssay.

The target of test [1] is Tumor necrosis factor receptor superfamily member 10B (Homo sapiens) (UniProt O14763). The test can be described thus: viability loss of caspase-8 NB7 cells with TRAIL – with/without TRAIL, luminescence panel, confirmation (AID 651596). Particulars: NB7 neuroblastoma + caspase-8, TRAIL sensitization, NB7 Caspase-8, with TRAIL, mean of runs, at 10 µM, stronger effect = higher value.
Test in test [2]: as above
Particulars: NB7 neuroblastoma + caspase-8, without TRAIL, NB7 Caspase-8, without TRAIL, mean of runs, at 10 µM.

Sequence of Tumor necrosis factor receptor superfamily member 10B (Homo sapiens) (O14763 whole entry, looked up): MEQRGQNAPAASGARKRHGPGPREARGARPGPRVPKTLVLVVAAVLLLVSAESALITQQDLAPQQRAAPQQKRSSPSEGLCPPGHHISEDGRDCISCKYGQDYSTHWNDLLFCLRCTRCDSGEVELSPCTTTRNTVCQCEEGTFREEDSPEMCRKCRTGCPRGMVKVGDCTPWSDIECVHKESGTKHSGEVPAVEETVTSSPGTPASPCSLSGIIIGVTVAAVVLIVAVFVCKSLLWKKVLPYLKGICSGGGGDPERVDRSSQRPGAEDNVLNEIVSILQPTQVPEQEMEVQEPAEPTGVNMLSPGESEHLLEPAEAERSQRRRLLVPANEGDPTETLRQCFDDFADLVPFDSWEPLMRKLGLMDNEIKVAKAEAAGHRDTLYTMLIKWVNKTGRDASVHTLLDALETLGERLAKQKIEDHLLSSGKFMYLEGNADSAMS

Turning to `CCCOc1ccc(-c2nc(N3CCN(C)CC3)c3ccccc3n2)cc1`, the values for the activity in test [1] and in test [2] were 71% and 67.7%, respectively.

Take `O=Cc1s/c(=N\S(=O)(=O)c2ccccc2)n(CCCCl)c1Cl`: the activity was determined as 94.2% in test [1] and 88.6% in test [2].

In the case of `Cc1csc(NC(=O)c2ccc(OCC3CCCO3)cc2)n1` (stereo not given), the activity is 54.9% in test [1] and 64.9% in test [2].

For `N#CCCCC#Cc1ccc2c(c1)COc1c3ccccc3nn1-2`, the activity in test [1] amounted to 78.1%; in test [2], 75.6%.

As to `CN(C)c1ccc(/C=N/NC(=O)c2ccco2)cc1`, the values for the activity in test [1] and in test [2] were 50.2% and 31.4%, respectively.

As to `CCc1ccc(C(=O)Cn2ccsc2=N)cc1`, the results for the activity in test [1] and in test [2] were 66.5% and 66.6%, respectively.

As for `COc1ccc(C(=O)Nc2cc(C)on2)cc1`, the activity is 49.3% in test [1] and 38.6% in test [2].

In the case of `Cc1cc(C)cc(N2C(N)=NC(N)=NC2c2cccc(Cl)c2)c1` (stereo not given), the activity came to 57.8% in test [1] and 74.3% in test [2].

In the case of `c1cncc(-c2nc3cc4ccccc4cc3[nH]2)c1`, the activity in test [1] amounted to 66.7%; in test [2], 57.3%.

Consider `Cc1ccc(-n2c(C3CC3c3ccc(Cl)cc3)n[nH]c2=S)cc1` (stereo not given), for which the activity in test [1] came to 52.8%; in test [2], 46.7%.
